Assay results reported in PubChem BioAssay (Tox21).
Records with an inconclusive call do not appear. Active and inactive are the calls of the source. Unless noted, calls follow the shape of the dose curve; as a rule, active = well fitted curve in the direction sought with a large enough effect in the repeat runs; inconclusive = weak or mixed curves; inactive = no such curve, though single readings can be large; an effect the other way counts as inactive or inconclusive.

Tests used:
[1] = qHTS assay to identify small molecule agonists of the peroxisome proliferator-activated receptor delta (PPARd) signaling pathway - cell viability counter screen (AID 743211); also: nearly all actives have a fitted effect of over 55% in size
How it was run: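 Tox21 library compounds, delivered in DMSO, were incubated 17 h with PPARd-bla HEK293H cells; cytotoxicity was taken from CellTiter-Glo luminescence read 30 min after reagent addition.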

[2] = target: Peroxisome proliferator-activated receptor delta (Homo sapiens) (UniProt Q03181); experiment: qHTS assay to identify small molecule agonists of the peroxisome proliferator-activated receptor delta (PPARd) signaling pathway (AID 743212; calls by dose curve; also: potency is read from the fitted curve at half-maximal effect)
Peroxisome proliferator-activated receptor delta (Homo sapiens), sequence (Q03181 whole entry, looked up): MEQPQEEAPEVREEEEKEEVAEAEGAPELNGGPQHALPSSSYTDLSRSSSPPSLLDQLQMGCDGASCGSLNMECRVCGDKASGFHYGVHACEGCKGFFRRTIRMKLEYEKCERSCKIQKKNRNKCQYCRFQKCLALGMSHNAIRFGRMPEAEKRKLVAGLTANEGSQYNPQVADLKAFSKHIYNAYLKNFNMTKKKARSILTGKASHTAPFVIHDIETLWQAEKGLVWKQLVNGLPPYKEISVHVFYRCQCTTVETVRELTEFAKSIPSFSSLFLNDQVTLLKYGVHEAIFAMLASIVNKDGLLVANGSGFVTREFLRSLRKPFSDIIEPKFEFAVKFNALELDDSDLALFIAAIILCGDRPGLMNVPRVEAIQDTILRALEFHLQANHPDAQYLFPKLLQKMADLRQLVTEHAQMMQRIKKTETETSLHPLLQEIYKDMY
How it was run: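 Tox21 library screened in GeneBLAzer PPARd UAS-bla HEK293H cells. After compound treatment at 37 C, a FRET-based beta-lactamase substrate was applied for 2 h and fluorescence recorded.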

[3] = qHTS assay to identify small molecule antagonists of the peroxisome proliferator-activated receptor delta (PPARd) signaling pathway - cell viability counter screen (AID 743213); also: nearly all actives have a fitted effect of over 50% in size
How it was run: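 CellTiter-Glo was added to PPARd-bla HEK293H wells following 17 h compound treatment in the presence of 300 nM L165041. Luminescence was recorded after 30 min at room temperature.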

[4] = target: Peroxisome proliferator-activated receptor delta (Homo sapiens) (UniProt Q03181); experiment: qHTS assay to identify small molecule antagonists of the peroxisome proliferator-activated receptor delta (PPARd) signaling pathway (AID 743215; active = well fitted inhibition curve with a large enough effect in the signal ratio in the repeat runs, not every such curve was filed as active; the % refers to the signal ratio;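 also: cells stimulated with agonist L165041 at 300 nM final during compound exposure; series mostly up to about 62 µM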)
How it was run: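 Agonist L165041 (300 nM final) added with compound to PPARd-bla HEK293H UAS-bla reporter cells; 17 h incubation at 37 C. Read-out: LiveBLAzer FRET substrate, 2 h at room temperature, fluorescence intensity.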

[5] = qHTS assay to identify small molecule agonists of the farnesoid-X-receptor (FXR) signaling pathway - cell viability counter screen (AID 743218); also: nearly all actives have a fitted effect of over 45% in size
How it was run: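 Viability counter screen in the same wells: CellTiter-Glo luminescence, 30 min room-temperature incubation, measured after the beta-lactamase read. Cells were GeneBLAzer FXR-UAS-bla HEK 293T, compound-treated 16 h at 37C.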

[6] = qHTS assay to identify small molecule antagonists of the farnesoid-X-receptor (FXR) signaling pathway - cell viability counter screen (AID 743221; active = well fitted cell-killing curve with a large enough effect in the repeat runs, not every such curve was filed as active; also: nearly all actives have a fitted effect of over 50% in size)
How it was run: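 Cytotoxicity is taken from ATP luminescence (CellTiter-Glo, 30 min, room temperature) in FXR-bla HEK 293T cells previously incubated 16 h at 37 C with compound and chenodeoxycholic acid at 50 uM final.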

[7] = target: Vitamin D3 receptor (Homo sapiens) (UniProt P11473); experiment: qHTS assay to identify small molecule agonists of the vitamin D receptor (VDR) signaling pathway (AID 743222; calls by dose curve)
Vitamin D3 receptor (Homo sapiens), sequence (P11473 whole entry, looked up): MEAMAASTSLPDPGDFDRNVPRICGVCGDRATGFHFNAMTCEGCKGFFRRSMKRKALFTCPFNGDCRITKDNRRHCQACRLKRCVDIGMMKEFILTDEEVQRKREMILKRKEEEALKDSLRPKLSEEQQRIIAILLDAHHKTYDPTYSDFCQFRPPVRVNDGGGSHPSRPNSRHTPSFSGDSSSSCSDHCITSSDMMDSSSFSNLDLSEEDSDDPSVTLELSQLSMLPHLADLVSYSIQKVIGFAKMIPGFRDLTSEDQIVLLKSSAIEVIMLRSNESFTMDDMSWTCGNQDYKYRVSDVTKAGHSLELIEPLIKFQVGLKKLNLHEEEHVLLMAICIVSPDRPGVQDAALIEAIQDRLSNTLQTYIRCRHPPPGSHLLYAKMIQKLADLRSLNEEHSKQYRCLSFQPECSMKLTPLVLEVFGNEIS
How it was run: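 Agonist mode, beta-lactamase reporter: fluorescence from LiveBLAzer B/G FRET substrate (2 h, room temperature) read after 16 h compound treatment at 37 C of VDR-bla cells, which were pre-incubated 4 h after seeding.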

[8] = target: Vitamin D3 receptor (Homo sapiens) (UniProt P11473); experiment: qHTS assay to identify small molecule antagonists of the vitamin D receptor (VDR) signaling pathway (AID 743223; active = well fitted inhibition curve with a large enough effect in the signal ratio in the repeat runs, not every such curve was filed as active; the % refers to the signal ratio)
How it was run: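 Quantitative HTS in VDR-bla reporter cells stimulated with 1alpha,25-dihydroxyvitamin D3, 3 nM final. Compound exposure 16 h, 37C, 5% CO2. Read-out: beta-lactamase FRET substrate fluorescence, 2 h RT.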

[9] = qHTS assay to identify small molecule agonists of the vitamin D receptor (VDR) signaling pathway - cell viability counter screen (AID 743224); also: series mostly up to about 63 µM; nearly all actives have a fitted effect of over 50% in size
How it was run: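 Counter screen run in the same wells as the VDR-bla reporter assay: CellTiter-Glo luminescence, 30 min at room temperature, after 16 h compound treatment at 37C of cells pre-plated for 4 h.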

[10] = qHTS assay to identify small molecule antagonists of the vitamin D receptor (VDR) signaling pathway - cell viability counter screen (AID 743225); also: nearly all actives have a fitted effect of over 50% in size
How it was run: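 Same-well multiplex: following 16 h treatment of HEK 293T cells carrying a UAS-driven beta-lactamase reporter with compound and agonist (3 nM final), and a 2 h FRET substrate step, CellTiter-Glo was added and luminescence read after 30 min.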

[11] = qHTS assay to identify small molecule agonists of the NFkB signaling pathway (AID 1159509; active = well fitted curve in the direction sought with a large enough effect in the signal ratio in the repeat runs, not every such curve was filed as active; the % refers to the signal ratio; also: series mostly up to about 61 µM)
How it was run: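 Agonist activity was read as beta-lactamase-driven FRET change (460 and 530 nm emission, 405 nm excitation) following 1.5 hr substrate loading at room temperature. Beforehand, ME-180 NFkB-bla reporter cells were treated with compounds for 5 hr at 37 C.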

[12] = qHTS assay to identify small molecule agonists of the NFkB signaling pathway - cell viability counter screen (AID 1159515; calls by dose curve; also: series mostly up to about 61 µM; nearly all actives have a fitted effect of over 55% in size)
How it was run: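 Read by CellTiter-Glo luminescence (30 min, room temperature) in the wells also used for the beta-lactamase FRET read. ME-180 NFkB-bla cells at 2,000 per well were plated overnight, then exposed to compound for 5 hr at 37 C.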

[13] = qHTS assay to identify small molecule agonists of the endoplasmic reticulum stress response signaling pathway (AID 1159516; active = well fitted activation curve with a large enough effect in the signal ratio in the repeat runs, not every such curve was filed as active; the % refers to the signal ratio)
How it was run: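 Ratiometric FRET readout (405 nm excitation; 460 and 530 nm emission) of a beta-lactamase gene driven by the ER stress response element, after 2 hr substrate loading. HeLa ESRE-bla cells were seeded overnight and treated with compounds for only 5 hr at 37 C.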

[14] = qHTS assay to identify small molecule agonists of the endoplasmic reticulum stress response signaling pathway - cell viability counter screen (AID 1159517; calls by dose curve)
How it was run: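 In parallel with the ESRE reporter read, cytotoxicity was scored by CellTiter-Glo luminescence (30 min, room temperature) on HeLa ESRE-bla cells dosed for 5 hr.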

[15] = qHTS assay to identify small molecule antagonists of the retinoid-related orphan receptor gamma (ROR-gamma) signaling pathway - cell viability counter screen (AID 1159520); also: nearly all actives have a fitted effect of over 50% in size
How it was run: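 Tet-on ROR gamma CHO cells were given compounds for 2 hr, then doxycycline hyclate at 1 uM final, and incubated 16 hr at 37 C. Viability was measured as ATP content by CellTiter-Glo luminescence.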

[16] = target: Nuclear receptor ROR-gamma (Homo sapiens) (UniProt P51449); experiment: qHTS assay to identify small molecule antagonists of the retinoid-related orphan receptor gamma (ROR-gamma) signaling pathway (AID 1159521)
How it was run: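 Inducible-expression reporter assay: doxycycline (1 uM final) switched on RORγ in CHO cells bearing a ROR response element-luciferase construct, with test compounds present from 2 h beforehand. Decreased luminescence after 16 h defined antagonist activity.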

[17] = qHTS assay to identify small molecule agonists of the AP-1 signaling pathway - cell viability counter screen (AID 1159525; calls by dose curve; also: nearly all actives have a fitted effect of over 55% in size)
How it was run: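 Same-well cytotoxicity counter screen of the Tox21 10K library in ME-180 cells. The readout is ATP-dependent luminescence after 5 h compound treatment. Data are normalised to DMSO and tetra n-octyl ammonium bromide controls.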

[18] = qHTS assay to identify small molecule agonists of the AP-1 signaling pathway (AID 1159526; calls by dose curve)
[19] = target: Bile acid receptor (Homo sapiens) (UniProt Q96RI1); experiment: qHTS assay to identify small molecule antagonists of the farnesoid-X-receptor (FXR) signaling pathway (AID 743217; active = well fitted inhibition curve with a large enough effect in the signal ratio in the repeat runs, not every such curve was filed as active; the % refers to the signal ratio)
Bile acid receptor (Homo sapiens), sequence (Q96RI1 whole entry, looked up): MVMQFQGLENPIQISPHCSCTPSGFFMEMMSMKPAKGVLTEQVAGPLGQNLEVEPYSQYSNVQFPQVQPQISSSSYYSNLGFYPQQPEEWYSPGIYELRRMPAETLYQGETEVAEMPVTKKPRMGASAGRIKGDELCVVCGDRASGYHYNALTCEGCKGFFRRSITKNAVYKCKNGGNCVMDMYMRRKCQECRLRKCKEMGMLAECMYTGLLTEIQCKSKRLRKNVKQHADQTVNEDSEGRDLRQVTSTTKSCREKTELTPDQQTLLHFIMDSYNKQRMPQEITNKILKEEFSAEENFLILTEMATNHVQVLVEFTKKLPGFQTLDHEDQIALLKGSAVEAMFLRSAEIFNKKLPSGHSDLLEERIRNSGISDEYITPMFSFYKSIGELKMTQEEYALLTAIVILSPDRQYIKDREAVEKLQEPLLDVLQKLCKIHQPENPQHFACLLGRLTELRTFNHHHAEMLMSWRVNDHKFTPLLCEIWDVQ
How it was run: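 Antagonist mode: chenodeoxycholic acid at 50 uM final stimulates a UAS-driven beta-lactamase reporter in HEK 293T FXR-bla cells during 16 h, 37C compound exposure. Read-out is FRET substrate fluorescence after 2 h at room temperature.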

[20] = target: Bile acid receptor (Homo sapiens) (UniProt Q96RI1); experiment: qHTS assay to identify small molecule agonists of the farnesoid-X-receptor (FXR) signaling pathway (AID 743220; active = well fitted activation curve with a large enough effect in the signal ratio in the repeat runs, not every such curve was filed as active; the % refers to the signal ratio)
How it was run: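 FXR-UAS-bla HEK 293T cells carrying a UAS-driven beta-lactamase reporter were plated for 5 h at 37C/5% CO2, then exposed to DMSO-dissolved Tox21 10K compounds for 16 h at 37C. A LiveBLAzer B/G FRET substrate was loaded for 2 h at room temperature before fluorescence reading.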

Measured: Potency

CC(=O)OCc1ccccc1
not listed: [19] | [20]
inactive: all other assays above

CCOCC(=O)O
not listed: [19] | [20]
inactive: all other assays above

CC(CCl)OP(=O)(OC(C)CCl)OC(C)CCl (centres undefined)
inactive: all assays above

CC(=O)OC1CC(C)OC(C)O1 (centres undefined)
not listed: [7] | [8]
inactive: all other assays above

NCCCCCCN
not listed: [19] | [20]
inactive: all other assays above

CC(C)(Oc1ccc(CCNC(=O)c2ccc(Cl)cc2)cc1)C(=O)O
active: [2] 38.9 µM
inactive: all other assays above

CC(C)CC(C)O (centres undefined)
inactive: all assays above

C[C@]12CC[C@@H]3c4ccc(O)cc4CC[C@H]3[C@@H]1C[C@@H](O)[C@@H]2O
not listed: [19] | [20]
inactive: all other assays above

COc1ccc([N+](=O)[O-])cc1N
inactive: all assays above

N[C@H](Cc1c[nH]c2ccccc12)C(=O)O
not listed: [19] | [20]
inactive: all other assays above

N#Cc1ccccc1
inactive: all assays above

C=C(C)CNCC
not listed: [19] | [20]
inactive: all other assays above

O=[N+]([O-])c1ccc2nc[nH]c2c1
not listed: [7] | [8]
inactive: all other assays above

CN(C)c1ccc(Cc2ccc(N(C)C)cc2)cc1
inactive: all assays above
